HMGR II inh: inhibitors of E. faecalis class II HMGR, primary screen, biochemical, Enterococcus faecalis; HMG-CoA reductase (Enterococcus faecalis, mvaE); hit rate 0.41% among 190,000; purified E. faecalis HMGR, NADPH absorbance 340 nm kinetic; inhibition, % at 10 µM; AID 1066, 2008;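 active = inhibition above a set limit, the median over all tested compounds plus 3 SD, cut at about 9.5% in these data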;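 note: enzyme runs in reverse so mevalonate oxidation gives rising NADPH absorbance; 0% = complete reaction with DMSO and 100% = background rate lacking mevalonate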
EP2 antag: human EP2 receptor antagonists, primary screen, TR-FRET cAMP, C6 glioma cells | hit rate 0.52% among 260,000 | C6 glioma cells expressing human EP2; cells stimulated with saturating PGE2 | AID 1422, 2008 | Prostaglandin E2 receptor EP2 subtype (Homo sapiens), P43116 | inhibition, % at 25 µM;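 active = percent inhibition above 40 after rounding to a whole number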;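 note: rat C6 glioma host cells with rolipram phosphodiesterase inhibitor present; the protocol text gives 20 µM as final concentration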
Target sequence (P43116 whole entry, looked up): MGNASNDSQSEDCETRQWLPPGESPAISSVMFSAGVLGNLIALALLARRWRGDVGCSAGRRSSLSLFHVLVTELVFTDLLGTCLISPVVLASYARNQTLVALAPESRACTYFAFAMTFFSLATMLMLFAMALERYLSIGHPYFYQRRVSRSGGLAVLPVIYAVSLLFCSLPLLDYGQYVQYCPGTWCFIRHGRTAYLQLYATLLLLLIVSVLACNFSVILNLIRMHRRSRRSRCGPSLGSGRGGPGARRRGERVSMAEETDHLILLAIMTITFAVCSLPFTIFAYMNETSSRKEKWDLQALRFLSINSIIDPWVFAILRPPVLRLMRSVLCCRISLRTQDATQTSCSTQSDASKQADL
GSH fluor: compound fluorescence on glutathione beads, profiling panel, artefact control, biophysical, 488/530 nm, flow cytometry. GSH beads flow cytometry, compound fluorescence 488/530 nm; active compounds read high. fluorescence (KMESF) at 10 µM. hit rate 0.25% among 190,000. AID 1776, 2009; in the data active = fluorescence above about 89;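 note: glutathione beads carrying GST-tagged Bcl family fusion proteins plus one bare bead set; values are compound well signal with DMSO vehicle wells as background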
Avidin fluor: green autofluorescence of compounds with avidin beads – biophysical, 488/530 nm, flow cytometry, artefact control, profiling panel | compound fluorescence 488/530 nm; active compounds read high | fluorescence (KMESF) at 10 µM | hit rate 0.38% among 220,000 | AID 1775, 2009; in the data active = fluorescence above about 47
EP2 mod: EP2 receptor modulators, cAMP readout, primary screen, cell-based, HTRF cAMP, PGE2 stimulation; induction, % at 25 µM; EP2-expressing cells, cAMP HTRF FRET, PGE2 co-stimulation; hit rate 0.83% among 260,000; Prostaglandin E2 receptor EP2 subtype (Homo sapiens), P43116;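 active = compounds whose cAMP rise, as percent of the full-agonist control response, exceeds 60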;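 note: rat C6 glioma line stably carrying human EP2 under a CMV promoter; the protocol text gives 20 µM as final concentration; 100% = response of wells given 1 µM PGE2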
EP2 confirm: cAMP induction in EP2, EP4, beta2-AR and parental cells, confirmation, counter-screen for EP2 modulator project, cell-based, five parallel assays, C6 glioma, HEK293. shares compounds with EP2 mod. calls only at 20 µM (by protocol). hit rate 47% among 1,300. cAMP HTRF induction; plus low (about EC15) PGE2 agonist;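 active = cAMP induction above 50% in the main assay while under 30% in all four parallel counter assays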;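 note: rat C6 glioma cells stably expressing human EP2 receptor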
* marks the source's active call; other numbers are inactive results; i = inactive; · = not tested or not shown; + = active, no number. Rows were chosen to be rich in hits. Some 2.1% of all compounds tested hit in one or more screens of this group.

SMILES	HMGR II inh	EP2 antag	GSH fluor	Avidin fluor	EP2 mod	EP2 confirm
COc1cc(NC(=O)c2cnn3c(C(F)F)cc(C4CC4)nc23)c(OC)cc1Cl	-6	4	18	11	19	·
COc1cc2c(cc1OC)-c1cc(N3CCCc4ccccc43)nc(=O)n1CC2	-4	7	25	4	61*	i
CCOC(=O)C1=C(CC)Nc2ccccc2N=C1NC(=O)c1oc2ccccc2c1C	-1	14	10	11	69*	i
CCCSc1nc(N2CCCC2)c2c(c1C#N)CC(C)(C)OC2	-10	11	12	34	66*	+
COc1ccc(-c2cnn(-c3ccccc3)c2N)cc1OC	-5	11	20	15	-55	·
C=CCn1c(=S)[nH]c2sccc2c1=O	0	18	13	6	53	i
COC(=O)c1ccccc1NC(=O)C(C)Oc1ccccc1 (stereo unspecified)	-5	12	13	16	53	i
CCc1nn(CC(=O)N2CCOCC2)c(=O)c2cc3sc(C)cc3n12	·	·	·	·	-53	·
Cc1ccc(C(=O)Nc2ccc(S(=O)(=O)N3CCc4ccccc43)cc2)o1	-3	14	11	8	-42	·
Cc1ccc(C)c(N2CCN(Cc3nnnn3CC3CCCO3)CC2)c1 (stereo unspecified)	·	11	·	·	-18	·
c1ccn(-c2ncnc3sc4c(c23)CCCC4)c1	1	10	74	3	65*	+
CCOC(=O)c1c(NC(=O)c2ccccc2N(C)S(=O)(=O)c2ccccc2)sc2c1CCCC2	0	5	17	13	29	·
Fc1ccc(Oc2nc(-c3ccccc3)nnc2C(F)(F)F)cc1	0	11	26	6	69*	+
Cc1nn2c(NCCCO)c3c(nc2c1-c1ccc(F)cc1)CCCC3	·	8	·	·	-20	·
COc1ccc(C(=O)CSc2nnc(COc3ccc(C#N)cc3)n2-c2ccccc2)cc1	2	17	8	24	-14	·
CCN(CC)S(=O)(=O)c1c(OC)cc(C)c(Cl)c1C	-5	8	23	6	66*	i
COc1ccc(Cl)cc1-n1c(C)ccc1C	-1	16	12	2	69*	i
CC1(C)C=Cc2c(c3c(c4c(=O)c(-c5ccc(O)cc5)coc24)OC(C)(C)CC3)O1	0	13	14	11	60	i
S=C(Nc1ccccc1Cl)N(Cc1ccccc1)Cc1ccccn1	-5	3	21	9	76*	+
O=C(O)CSc1ncnc2sc3c(c12)CCC3	1	8	28	3	16	·
CC(C)c1nc(N2CCN(C(=O)c3ccccc3)CC2)c(C#N)c2c1COC(C)(C)C2	2	5	13	33	77*	+
CC(=O)N1c2ccc(NC(=O)c3nnn(-c4ccccc4)c3C)cc2CC1C (stereo unspecified)	·	10	·	·	-30	·
Cc1ccccc1C(=O)Nc1ccccc1N1CCCCC1	-5	7	19	6	60	+
c1cc(-c2n[nH]c(C3CCCN3)n2)ccn1 (stereo unspecified)	·	6	·	·	-1	·
CC(C)Cc1nc2sc3c(=O)[nH]cnc3c2c2c1CCC2	-2	5	16	4	74*	i
SMILES	HMGR II inh	EP2 antag	GSH fluor	Avidin fluor	EP2 mod	EP2 confirm
COc1ccc(-c2nc3n(c2NC(C)(C)C)CCN(C(=O)c2ccc4c(c2)OCO4)C3)cc1	·	6	·	·	-1	·
CC1CCN(CCCNC(=O)C2CCN(S(=O)(=O)N3CCCCC3)CC2)CC1	-1	19	32	10	-15	·
COCCCn1c(SCC(=O)N2CCCCC2)nnc1-c1ccc(C(C)(C)C)cc1	·	6	·	·	34	·
CC(=O)C1=C(O)C(=O)NC1c1ccc(Cl)cc1Cl (stereo unspecified)	·	17	·	·	11	·
Cc1ccc(-n2c(=S)[nH]c3c(oc4ccccc43)c2=O)cc1C	-6	16	12	13	74*	i
Cc1ccc(F)cc1NC(=O)CSc1nnc(-c2ccco2)n1C	·	8	·	·	-7	·
O=C(COC(=O)c1ccccc1Oc1ccccc1)NC1CC1	-4	5	16	9	-16	·
CC1(C)Cc2c(C#N)c(N3CCCC3)nc(-c3ccco3)c2CO1	-2	11	19	7	76*	i
CCOC(=O)c1c(-c2ccc(C)cc2)csc1NC(=O)CCN1CCOCC1	-6	5	9	5	90*	+
Cc1cc(-c2cc(N)c(=O)n(CC(=O)Nc3ccc(F)cc3F)n2)c(C)o1	·	5	·	·	-44	·
O=c1cc(N2CCCCC2)c(-c2ccccc2)nn1Cc1cccc(Cl)c1	0	7	10	15	81*	+
O=C(NC(NC(=S)Nc1ccccc1C(=O)O)C(Cl)(Cl)Cl)c1ccco1 (stereo unspecified)	-9	8	9	12	-40	·
Cc1ccc(C(=O)Nc2ccccc2N2CCCCC2)cc1[N+](=O)[O-]	1	1	15	9	66*	+
Clc1ccc(Cc2nnc(-c3ccco3)o2)cc1	·	9	·	·	-72	·
COc1ccc(-c2c(C)nn3c(NCCO)cc(C)nc23)cc1	·	·	·	·	-31	·
CN(C)Cc1c(-c2ccc(Cl)cc2)nc2ccccn12	-6	11	19	9	-18	·
COCCNC(=S)NCCNc1nc2c(C)cccc2cc1C#N	·	5	·	·	-84	·
CCOC(=O)n1c(=O)n(Cc2ccc(Cl)c(Cl)c2)c2ccccc21	-1	9	51	10	77*	+
O=C(O)COc1ccc(-c2nn[nH]n2)cc1	·	8	·	·	-12	·
COC(=O)[C@@H]1C(O)CC[C@H]2CN3CCc4c([nH]c5ccccc45)[C@@H]3C[C@@H]21 (stereo partly specified)	·	16	·	·	18	·
CC1Cc2ccccc2N1CC(=O)NC(c1ccccc1)c1ccccc1 (stereo unspecified)	3	10	11	5	72*	+
COc1ccc(NC(=O)CSc2nc3c(cc2C#N)CCC3)cc1OC	·	12	·	·	-50	·

From PubChem
